The nature of test [1]: NCI Yeast Anticancer Drug Screen. Data for the rad50 strain (AID 155).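 Also: 0% = growth of vehicle-only cultures of the same strain.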 As to conditions: S. cerevisiae rad50 strain growth inhibition, stronger effect = higher value. In a few lines: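 Cells are treated with compound, grown, and their growth is then scored against vehicle-only cultures of the same repair-deficient yeast strain.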
Test [2] can be described thus: NCI Yeast Anticancer Drug Screen. Data for the mec2-1 strain (AID 157). As to conditions: S. cerevisiae mec2-1 strain, stronger effect = higher value. Summed up: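 Growth inhibition is read against vehicle-treated controls after compound exposure of the mec2-1 yeast strain, which is defective in DNA damage repair or cell cycle control.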
A short description of test [3]: NCI Yeast Anticancer Drug Screen. Data for the sgs1 mgt1 strain (AID 161).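 Also: 0% = growth of cultures given vehicle only.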 As to conditions: S. cerevisiae sgs1 mgt1 strain, stronger effect = higher value. Summed up:
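Compounds are added to genetically altered yeast, and growth is compared with cultures given vehicle alone to give percent inhibition.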

A short description of test [4]: NCI Yeast Anticancer Drug Screen. Data for the cln2 rad14 strain (AID 165).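 Also: 0% = growth equal to vehicle treated cultures.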 As to conditions: S. cerevisiae cln2 rad14 strain, stronger effect = higher value. Summed up:
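Growth inhibition, relative to vehicle-treated controls, is the read-out. The test organism is a yeast strain with defined genetic alterations, cln2 rad14.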

The nature of test [5]: NCI Yeast Anticancer Drug Screen. Data for the bub3 strain (AID 167). The following applies: S. cerevisiae bub3 mutant strain, stronger effect = higher value. Summed up: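 Part of a panel of yeast mutants defective in DNA damage repair or cell cycle regulation. Each strain is grown with compound, and inhibition is calculated relative to solvent-treated cultures.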
Test [6] in a line: NCI Yeast Anticancer Drug Screen. Data for the mlh1 rad18 strain (AID 175). The following applies: S. cerevisiae mlh1 rad18 strain growth inhibition, stronger effect = higher value. In a few lines: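 Cells of a genetically altered yeast strain, deficient in DNA damage repair, were treated with compound. Their growth was then compared with that of vehicle-treated cultures to give inhibition.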

[7] abbreviates: at 5.0 µM (retest, dose inferred, filed as 0.5).
Setting [8] is: at 50.0 µM (retest, dose inferred, filed as 5.0).

About 79,000 compounds went through this panel and 15% of them were active in at least one assay; those are over-represented in the sample as a whole. Unmarked numbers belong to inactive results. The source made the active and inactive calls. Rule as the data show it: active = growth inhibition above about 70%; inactive = the rest.

With `Clc1ccc2ns[s+]c2c1`, the growth inhibition in test [1] (setting [7]) was 8%; in test [1] (setting [8]), 78% (active); in test [1] (at 50.0 µM) it was 73.7% (active); in test [2] (setting [7]) it was 13%; in test [2] (setting [8]) it was 93% (active); in test [2] (at 50.0 µM) it was 48.1%. The growth inhibition in test [3] (setting [7]) was 12%; in test [3] (setting [8]) it was 86% (active); in test [3] (at 50.0 µM) it was 80.6% (active); in test [4] (setting [7]), 21%; in test [4] (setting [8]) it was 49%; in test [4] (at 50.0 µM), 47.8%. The growth inhibition in test [5] (setting [7]) is 26%; in test [5] (setting [8]) it was 96% (active); in test [5] (at 50.0 µM) it was 72.3% (active); in test [6] (setting [7]), 17%; in test [6] (setting [8]), 85% (active); in test [6] (at 50.0 µM) it was -27.7%.

As to `Cc1ccc(/C=C2\CCCC(CN3CCCCC3)C2=O)cc1` (stereo not given), the growth inhibition in test [1] (setting [7]) was 23%; in test [1] (setting [8]) it was 99% (active); in test [1] (at 50.0 µM), 75% (active); in test [2] (setting [7]), 34%; in test [2] (setting [8]), 99% (active); in test [2] (at 50.0 µM) it was 83% (active). Besides, the growth inhibition in test [3] (setting [7]) is 30%; in test [3] (setting [8]), 99% (active); in test [3] (at 50.0 µM), 87.8% (active); in test [4] (setting [7]), 45%; in test [4] (setting [8]), 98% (active); in test [4] (at 50.0 µM), 73.3% (active). In addition, the growth inhibition in test [5] (setting [7]) was 37%; in test [5] (setting [8]), 99% (active); in test [5] (at 50.0 µM) it was 89.3% (active); in test [6] (setting [7]) it was 32%; in test [6] (setting [8]), 99% (active); in test [6] (at 50.0 µM), 90% (active).

As for `O=S1(=O)CC=C1c1ccccc1`, the growth inhibition is 8% in test [1] (setting [7]); 78% (active) in test [1] (setting [8]); 96.3% (active) in test [1] (at 50.0 µM); 8% in test [2] (setting [7]); 92% (active) in test [2] (setting [8]); 96.5% (active) in test [2] (at 50.0 µM). The growth inhibition in test [3] (setting [7]) was 7%; in test [3] (setting [8]), 89% (active); in test [3] (at 50.0 µM), 94.8% (active); in test [4] (setting [7]), 5%; in test [4] (setting [8]), 61%; in test [4] (at 50.0 µM), 73.8% (active). The growth inhibition in test [5] (setting [7]) was 2%; in test [5] (setting [8]), 84% (active); in test [5] (at 50.0 µM) it was 95.2% (active); in test [6] (setting [7]), 2%; in test [6] (setting [8]), 92% (active); in test [6] (at 50.0 µM), 97.7% (active).

For the molecule `Cc1ccc(NC(=O)CCc2nnc(N)n2N)cc1`, the growth inhibition in test [1] (setting [7]) was -2%; in test [1] (setting [8]), -5%; in test [1] (at 50.0 µM), -3.55%; in test [2] (setting [7]) it was -1%; in test [2] (setting [8]) it was 4%; in test [2] (at 50.0 µM), 96.5% (active). The growth inhibition in test [3] (setting [7]) was -6%; in test [3] (setting [8]), 0%; in test [3] (at 50.0 µM), 97.5% (active); in test [4] (setting [7]), 0%; in test [4] (setting [8]), 5%; in test [4] (at 50.0 µM), 93.2% (active). Moreover, the growth inhibition in test [5] (setting [7]) was 4%; in test [5] (setting [8]), 7%; in test [5] (at 50.0 µM) it was 95% (active); in test [6] (setting [7]), -4%; in test [6] (setting [8]), -1%; in test [6] (at 50.0 µM) it was 97.2% (active).

Take `O=c1c(Cc2c[nH]c3ccccc23)coc2ccccc12`: the growth inhibition in test [1] (setting [7]) was 0%; in test [1] (setting [8]), 95% (active); in test [1] (at 50.0 µM), 24.2%; in test [2] (setting [7]), 8%; in test [2] (setting [8]), 91% (active); in test [2] (at 50.0 µM) it was 7.85%. Further, the growth inhibition in test [3] (setting [7]) is 3%; in test [3] (setting [8]), 84% (active); in test [3] (at 50.0 µM), 51.1%; in test [4] (setting [7]) it was 10%; in test [4] (setting [8]), 92% (active); in test [4] (at 50.0 µM) it was -69.5%. The growth inhibition is 9% in test [5] (setting [7]); 98% (active) in test [5] (setting [8]); 14.1% in test [5] (at 50.0 µM); 0% in test [6] (setting [7]); 95% (active) in test [6] (setting [8]); 21.8% in test [6] (at 50.0 µM).

Regarding `C=CCOC(=O)C(O)C(CC)CCCCC` (stereo not given), the growth inhibition in test [1] (setting [7]) was 25%; in test [1] (setting [8]), 92% (active); in test [1] (at 50.0 µM), 52.9%; in test [2] (setting [7]), 0%; in test [2] (setting [8]), 87% (active); in test [2] (at 50.0 µM) it was 46%. The growth inhibition in test [3] (setting [7]) is 9%; in test [3] (setting [8]), 89% (active); in test [3] (at 50.0 µM) it was 76.7% (active); in test [4] (setting [7]) it was 10%; in test [4] (setting [8]), 31%; in test [4] (at 50.0 µM), 80.2% (active). The growth inhibition in test [5] (setting [7]) is 16%; in test [5] (setting [8]) it was 91% (active); in test [5] (at 50.0 µM), 54.4%; in test [6] (setting [7]), 17%; in test [6] (setting [8]), 92% (active); in test [6] (at 50.0 µM), -3.3%.

`CCc1[nH]c2ccccc2c1C(c1c(CC)[nH]c2ccccc12)C1CCCCC1=O` (stereo not given): the growth inhibition in test [1] (setting [7]) was 1%; in test [1] (setting [8]) it was 91% (active); in test [1] (at 50.0 µM) it was 93.2% (active); in test [2] (setting [7]), -8%; in test [2] (setting [8]) it was 97% (active); in test [2] (at 50.0 µM), 88.8% (active). Moreover, the growth inhibition in test [3] (setting [7]) was -10%; in test [3] (setting [8]), 96% (active); in test [3] (at 50.0 µM), 92.2% (active); in test [4] (setting [7]) it was 0%; in test [4] (setting [8]) it was 95% (active); in test [4] (at 50.0 µM), 95.2% (active). Also, the growth inhibition is 0% in test [5] (setting [7]); 95% (active) in test [5] (setting [8]); 79.8% (active) in test [5] (at 50.0 µM); -9% in test [6] (setting [7]); 97% (active) in test [6] (setting [8]); 95.6% (active) in test [6] (at 50.0 µM).

For the molecule `Cc1ccc(C(=O)CC(N)C(=O)O)cc1` (stereo not given), the growth inhibition in test [1] (setting [7]) was -2%; in test [1] (setting [8]), 0%; in test [1] (at 50.0 µM), 12.2%; in test [2] (setting [7]), 3%; in test [2] (setting [8]), -2%; in test [2] (at 50.0 µM), -3%. Also, the growth inhibition is -1% in test [3] (setting [7]); -1% in test [3] (setting [8]); -3.05% in test [3] (at 50.0 µM); 2% in test [4] (setting [7]); 1% in test [4] (setting [8]); 89% (active) in test [4] (at 50.0 µM). Further, the growth inhibition is 2% in test [5] (setting [7]); -2% in test [5] (setting [8]); -2.25% in test [5] (at 50.0 µM); -1% in test [6] (setting [7]); 3% in test [6] (setting [8]); 8.95% in test [6] (at 50.0 µM).

As to `COC(=O)C(=C(c1ccccc1)c1ccccc1)c1ccccc1`, the growth inhibition in test [1] (setting [7]) was 3%; in test [1] (setting [8]), -1%; in test [1] (at 50.0 µM), 25.8%; in test [2] (setting [7]), 0%; in test [2] (setting [8]), 4%; in test [2] (at 50.0 µM), 23.1%. Moreover, the growth inhibition in test [3] (setting [7]) is 4%; in test [3] (setting [8]), -1%; in test [3] (at 50.0 µM), 52%; in test [4] (setting [7]), 0%; in test [4] (setting [8]), 4%; in test [4] (at 50.0 µM) it was 43.1%. The growth inhibition is -2% in test [5] (setting [7]); -3% in test [5] (setting [8]); 89.6% (active) in test [5] (at 50.0 µM); -3% in test [6] (setting [7]); 7% in test [6] (setting [8]); 35.6% in test [6] (at 50.0 µM).

Consider `FC(F)(F)c1ccc(NC(=S)SCc2ccc3c(c2)OCO3)cc1`, for which the growth inhibition in test [1] (setting [7]) was -5%; in test [1] (setting [8]), 0%; in test [1] (at 50.0 µM), 74.5% (active); in test [2] (setting [7]) it was -5%; in test [2] (setting [8]) it was -1%; in test [2] (at 50.0 µM), 95% (active). Also, the growth inhibition in test [3] (setting [7]) was -3%; in test [3] (setting [8]), 25%; in test [3] (at 50.0 µM) it was 93.3% (active); in test [4] (setting [7]), -11%; in test [4] (setting [8]), -15%; in test [4] (at 50.0 µM), 86.3% (active). Further, the growth inhibition in test [5] (setting [7]) is -8%; in test [5] (setting [8]) it was -6%; in test [5] (at 50.0 µM), 87% (active); in test [6] (setting [7]), -8%; in test [6] (setting [8]) it was 24%; in test [6] (at 50.0 µM), 93.2% (active).

The values are drawn from PubChem BioAssay (NCI).
